ALDH1A1 block – blocks purified human ALDH1A1 activity; P00352; Purified ALDH1A1, NADH fluorescence, propionaldehyde substrate; Potency, µM (highest dose often 75.3 µM), for the others: top-dose activity, negative = inhibition, most hits filed as inhibitors; actives 7.3% (n = 220,000); AID 1030;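 further: plate controls were no enzyme wells and a reference inhibitor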
HTT aggregate – mutant huntingtin aggregation inhibition; PC12 HttQ103-GFP aggregates, Acumen cytometry, 40 h; Potency, µM (series often up to 46.1 µM), for inactives: top-dose activity change, negative = inhibition, most hits filed as inhibitors; actives 1.1% (n = 220,000); active means well fitted curve in the direction sought with a large enough effect; inconclusive means small, poorly fitted or top-dose-only effect, or another doubt; inactive means no such curve, though single readings can be large; an effect the other way counts as inactive or inconclusive; further: on the % scale 0 is the no-effect control and ±100 the full control effect; nearly all actives have a fitted effect of over 60% in size
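Steps: seed 1500 PC12 HTTQ103-GFP cells/well; add tebufenozide, 100 nM final; add compound titration; add ATPLite reagent; quantify GFP aggregates by laser scanning cytometry.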
HPGD block – blocks human HPGD enzyme activity; Potency, µM, without a hit: at the highest dose activity change, negative = inhibition, most hits filed as inhibitors; purified HPGD, NADH fluorescence kinetic, PGE2 substrate; AID 894; actives 4.3% (n = 150,000); further: on the % scale 0 is the no-effect control and ±100 the full control effect
Target sequence (P15428 whole entry, looked up): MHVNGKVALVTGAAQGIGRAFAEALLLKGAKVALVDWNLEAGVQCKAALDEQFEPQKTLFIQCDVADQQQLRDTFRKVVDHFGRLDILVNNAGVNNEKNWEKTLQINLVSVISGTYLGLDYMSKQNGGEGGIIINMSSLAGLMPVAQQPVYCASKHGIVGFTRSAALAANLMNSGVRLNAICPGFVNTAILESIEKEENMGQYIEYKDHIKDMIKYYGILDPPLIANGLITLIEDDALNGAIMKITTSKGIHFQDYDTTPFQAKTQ
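NADH formation kinetics: reaction with 30 uM PGE2 and 1 mM NAD+ (final), 20 nM enzyme, Tris-HCl pH 8 with Tween 20, after 15 min compound preincubation at room temperature. Fluorescence change, last versus first of five reads.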
LMNA splice mod – modulators of lamin A splicing; actives 0.01% (n = 200,000); Potency, µM (top dose mostly 46.1 µM), without a hit: top-dose ratio change, negative = inhibition, hits mostly inhibitors; HeLa LMNA splicing GFP/RFP minigene ratio, 48 h; active means well fitted inhibition curve with a large enough effect in the signal ratio, with a control signal flat, not every such curve was filed as active; inconclusive means small, poorly fitted or top-dose-only effect, or effect the other way, or a change in a side signal; the % refers to the signal ratio; further: on the % scale 0 is the no-effect control and ±100 the full control effect
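S3 HeLa stable clones carrying a lamin A-EGFP splicing minigene plus DsRed2 were seeded at 600 cells/well in Opti-MEM with 2% FBS, pin-dosed and incubated 48 h at 37°C. Acumen cytometry (488 nm) gave the GFP/RFP total-intensity ratio.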
HTT ATP protect – protects HTT-Q103 PC12 cells, measured by ATP | PC12 HTT-Q103 induced, cytoprotection, ATP luminescence, 40 h | Potency, µM (highest dose often 56.4 µM), inactives show cytoprotection (ATP increase), usual class: activators | actives 0.14% (n = 230,000) | AID 1471; active means well fitted curve in the direction sought with a large enough effect; inconclusive means small, poorly fitted or top-dose-only effect, or another doubt; inactive means no such curve, though single readings can be large; an effect the other way counts as inactive or inconclusive; further: % of control where 0% means no effect; nearly all actives have a fitted effect of over 45% in size
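Compounds added alongside 100 nM tebufenozide, which induces toxic Q103 huntingtin exon 1-GFP in stable PC12 cells; surviving cells quantified by luminescent ATP measurement. Medium: phenol red-free DMEM, 5% equine and 5% calf serum.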
* = called active by the depositor; ? = inconclusive; . = no result shown; [ ] = another dose, or the depositor's remark. A selection: hits, their analogues and other compounds. The true share with any hit is near 8.8%. Unless noted, the call rests on the fitted dose curve; in most records, active means well fitted inhibition curve with a large enough effect (not every such curve was filed as active); inconclusive means small, poorly fitted or top-dose-only effect, or another doubt; inactive means no such curve, though single readings can be large or run the other way. Potency means the concentration at half of the fitted maximal effect.

SMILES | ALDH1A1 block | HTT aggregate | HPGD block | LMNA splice mod | HTT ATP protect
COc1ccc(CCNC(=O)CCCCCN2C(=O)c3ccccc3C2=O)cc1 | ? | 1% | -13% | 10% | -7%
CCOc1ccc2[nH]c(=O)c(CN(CCO)Cc3nnnn3CCc3ccccc3)cc2c1 | ? | 26% | -18% | 3% | 9%[10 µM]
O=[N+]([O-])c1ccc(Oc2cccc3cccnc23)c([N+](=O)[O-])c1 | ? | 22µM* | -5% | ? | .
Cc1cc(C(=O)COc2ccc([N+](=O)[O-])cc2)c(C)n1C1CC1 | 11µM* | -7%[9.22 µM] | . | 0%[46 µM] | 13%[10 µM]
NNc1cc([N+](=O)[O-])cc2c1C(=O)N(Cc1ccccc1)S2=O (configuration not stated) | 14µM* | 26% | . | -4%[46 µM] | -45%
CCOc1ccc(N2C(=O)Nc3ccccc3C2(O)C(=O)NCc2ccc(OC)cc2)cc1 (configuration not stated) | ? | 0.71µM* | . | -2%[9.22 µM] | 16%[10 µM]
Cc1cc(C)nc(-n2nc(C)c3c2N(Cc2ccccc2)C(=O)CC3c2ccc(Cl)cc2)n1 (configuration not stated) | . | . | . | 23%[46 µM] | .
Cc1cccc(N2CCN(CCCNc3ncnc4onc(-c5ccc(F)cc5)c34)CC2C)c1 (configuration not stated) | . | . | . | -15%[46 µM] | .
CC/C(=N/Nc1ccccc1C)c1cnnc(SC)n1 | 7.9µM* | -20% | -22% | ? | .
Cc1ccc(-n2c3c(cc(C(=O)Nc4cccc(Cl)c4)c2=O)C(=O)CC(C)(C)C3)cc1 | . | . | . | 4%[46 µM] | .
O=C(OCc1cc(=O)n2nc(C3CCCCC3)sc2n1)c1ccccc1Cl | . | . | . | -1%[46 µM] | .
O=C(COC(=O)c1cccs1)NCCC1=CCCCC1 | 8% | -2% | 18µM* | -6% | -9%[10 µM]
Cc1cc(C)c(NC(=O)CSc2nc3c([nH]c4ccccc43)c(=O)n2C)c(C)c1 | . | . | . | 8%[46 µM] | .
O=C(COC(=O)C1CC(O)CN1S(=O)(=O)c1ccc(Cl)cc1)c1ccccc1Cl (configuration not stated) | 18µM* | 9% | -2% | 0% | 0%[0.074 µM]
COC(=O)c1ccccc1NC(=O)CN1C(=O)c2ccccc2S1(=O)=O | 25µM* | -6% | -5% | 14% | -15%[0.074 µM]
CCOC(=O)N1CCN(C(=O)c2ccc3c(=O)n(Cc4ccc(Cl)cc4)c(=S)[nH]c3c2)CC1 | 10µM* | ? | -22% | ? | 6%[0.074 µM]
COC(=O)c1ccc2nc(NC(=O)C(C)(C)C)sc2c1 | -3% | -27% | . | 16%[9.22 µM] | -172%
COc1ccc(CCNC(=O)Cn2c(=O)n(Cc3ccco3)c(=O)c3ccc(Cl)cc32)cc1OC | ? | 12% | -11% | 4% | -4%
Fc1ccc(C2CCCN2Cc2nc(Cc3ccccc3)no2)cc1 (configuration not stated) | -5% | 15%[9.22 µM] | . | . | 18%[10 µM]
O=C(CCc1nc(-c2cccs2)no1)Nc1cccc([N+](=O)[O-])c1 | . | . | . | 8%[46 µM] | .
CC(C)Nc1nc(Oc2ccc(=O)n(-c3ccccc3)n2)nc(N(C)C)n1 | . | 4%[9.22 µM] | . | . | -8%[10 µM]
COc1ccc(-n2c(C)nc3cc(C(=O)N4CCOCC4)ccc32)cc1 | ? | 8% | 2.2µM* | 10% | -14%
N#CC1=C(S)N(c2ccccc2)C(c2ccc(-c3cccc(Cl)c3)o2)NC1=O (configuration not stated) | ? | ? | 32µM* | 0% | -1%[10 µM]
O=C(Nc1nnc(-c2ccccc2Cl)o1)c1ccc(S(=O)(=O)N2CCCCCC2)cc1 | 12% | 10µM* | -12% | ? | -65%
S=P(N1CC1)(N1CC1)N1CC1 | -4% | 3% | 10µM* | ? | -66%
SMILES | ALDH1A1 block | HTT aggregate | HPGD block | LMNA splice mod | HTT ATP protect
Cc1cn2c(=O)cc(COC(=O)c3ccccc3F)nc2s1 | . | . | . | 8%[46 µM] | .
Cc1ccc(C)c(N2CCN(C(=O)c3cc4c(=O)n(Cc5ccco5)ccc4nc3C)CC2)c1 | . | . | . | -6%[46 µM] | .
CCOc1ccc(-c2cc(CCCC(=O)N3CCN(c4ccc(OC)cc4)CC3)no2)cc1 | 20µM* | 24% | -24% | ? | -5%[10 µM]
O=C(C1=COCCO1)N1CCN(C(c2ccccc2)c2ccccc2)CC1 | 8.9µM* | -27% | -17% | 5% | 16%[10 µM]
S=c1cnc2ccccc2[nH]1 | 3.2µM* | -4%[9.22 µM] | . | 0%[46 µM] | -3%
c1ccc(CNc2nc(-c3ccoc3)nc3ccccc23)cc1 | 32µM* | . | . | ? | -36%
O=C(O)c1ccc(C(=O)Nc2cccc(NC(=O)C3CCCO3)c2)cc1 (configuration not stated) | 9% | -10% | 22µM* | 6% | 5%[10 µM]
CCOC(=O)C1=C(C)OC(N)=C(C#N)C1c1cc(F)ccc1F (configuration not stated) | 8% | 9% | -10% | 0% | ?
CCOc1ccc(-n2c(SCC(=O)Nc3ccc4c(c3)OCCO4)nc3c([nH]c4ccccc43)c2=O)cc1 | . | . | . | 9%[46 µM] | .

Assay outcomes deposited in PubChem by National Center for Advancing Translational Sciences (NCATS).
